RORg inh: inhibitors of mouse ROR gamma transcriptional activity; P51450; Drosophila S2 Gal4-RORgamma UAS-luciferase reporter, 20 h; Potency, µM (top dose mostly 53.6 µM), for the others: at the highest dose activity change, negative = inhibition, usual class: inhibitors; 310,000 tested, 5.4% active; AID 2551; note: % is set by controls: 0 for no effect and ±100 for the full control effect; nearly all actives have a fitted effect of over 60% in size
Target sequence (P51450 whole entry, looked up, the tested form may be a part): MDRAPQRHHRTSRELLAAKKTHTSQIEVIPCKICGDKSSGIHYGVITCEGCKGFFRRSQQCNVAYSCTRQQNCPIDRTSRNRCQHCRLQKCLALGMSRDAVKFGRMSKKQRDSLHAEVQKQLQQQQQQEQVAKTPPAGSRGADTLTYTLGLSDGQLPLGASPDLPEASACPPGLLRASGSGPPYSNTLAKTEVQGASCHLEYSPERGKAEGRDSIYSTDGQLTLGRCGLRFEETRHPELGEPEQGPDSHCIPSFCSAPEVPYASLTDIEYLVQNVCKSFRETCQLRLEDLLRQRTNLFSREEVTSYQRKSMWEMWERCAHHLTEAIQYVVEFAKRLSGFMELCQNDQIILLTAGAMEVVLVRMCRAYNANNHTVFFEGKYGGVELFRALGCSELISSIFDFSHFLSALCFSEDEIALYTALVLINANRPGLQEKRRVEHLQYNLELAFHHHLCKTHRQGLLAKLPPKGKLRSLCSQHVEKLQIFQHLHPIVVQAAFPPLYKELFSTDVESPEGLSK
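Stable Schneider cell line, Gal4 DNA-binding domain fused to ROR gamma, UAS-luciferase. Cmpd 1 hr RT → CuSO4 700 uM final → 20 hr RT → luciferase reagent 10 min → luminescence.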
TGFb inhibitor: inhibitors of TGF-b signaling; HepG2 CAGA-GFP TGF-b/SMAD3 reporter, GFP fluorescence, 18 h; TGF-beta stimulated, 500 pg/mL final; Potency, µM (highest dose often 46.1 µM), for the others: at the highest dose activity, negative = inhibition, actives largely listed as inhibitors; 410,000 tested, 1.2% active; AID 588855; note: % is set by controls: 0 for no effect and ±100 for the full control effect; nearly all actives have a fitted effect of over 65% in size
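Using HEPG2 CAGA-GFP reporter cells at 1000 cells/well, we pinned test compounds, stimulated with recombinant TGF-beta (500 pg/mL final) and measured total well GFP after 18 h.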
Gal4-VP16 FLuc: counter-screen for ROR gamma inhibitors: Gal4-VP16 reporter; 310,000 tested, 3.5% active; Potency, µM (top dose mostly 53.6 µM), without a hit: at the top dose activity, negative = inhibition, usual class: inhibitors; Drosophila S2 Gal4-VP16 UAS-luciferase, luminescence, 20 h;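 note: Gal4-VP16 expression switched on by copper sulfate through the metallothionein promoter; % is set by controls: 0 for no effect and ±100 for the full control effect; nearly all actives have a fitted effect of over 50% in size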
HepG2 tox: counter-screen for TGF-b inhibitors: cytotoxicity in HepG2 cells; HepG2 CAGA-GFP viability, ATP luminescence, 18 h; Potency, µM (doses to about 46.1 µM), inactives show at the top dose activity change, negative = cytotoxicity, most hits filed as cytotoxic; 410,000 tested, 0.76% active
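CellTiter-Glo luminescence gave cytotoxicity after 18 hours at 37 degrees C. The cells were HepG2 CAGA-GFP in 1% FBS DMEM, stimulated with 500 pg/mL TGF-beta after compound addition. %Activity was normalised to no-cell wells (complete cell-killing) and DMSO (no toxicity), and curves were fitted and classified.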
ATXN2 expr inh: ATXN2 expression inhibition | HEK-293 ATXN2-luciferase reporter, luminescence, 24 h | Potency, µM (highest dose often 57 µM), inactives show at the highest dose activity change, negative = inhibition, actives largely listed as inhibitors | 360,000 tested, 0.72% active | AID 1745845; note: % is set by controls: 0 for no effect and ±100 for the full control effect; nearly all actives have a fitted effect of over 55% in size
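qHTS (up to 57 uM final) was run with 24 h compound exposure of reporter cells at 37 °C. Each well was multiplexed: SteadyGlo luminescence measured ATXN2-luciferase expression after a fluorogenic Gly-Phe-AFC viability readout (25 uM final).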
ATXN viability: viability counter-screen for ATXN expression inhibitors | S2 cells (HEK-293 line with an ATXN2-luciferase reporter) viability, CellTiter-Fluor protease fluorescence, 24 h | Potency, µM (highest dose often 56.7 µM), most hits filed as cytotoxic | 400,000 tested, 0.49% active | AID 651635; note: nearly all actives have a fitted effect of over 40% in size
* hit, by the source's call; i = inactive; ? = inconclusive; / = no result given; ! = repeats disagree; [ ] = remark or other dose. Hits are enriched below; roughly 6.1% of the tested compounds scored in any of these assays. Calls come from the whole dose curve; as a rule, active = well fitted curve in the direction sought with a large enough effect; inconclusive = small, poorly fitted or top-dose-only effect, or another doubt; inactive = no such curve, though single readings can be large; an effect the other way counts as inactive or inconclusive. Potency is the fitted concentration of half-maximal effect.

SMILES	RORg inh	TGFb inhibitor	Gal4-VP16 FLuc	HepG2 tox	ATXN2 expr inh	ATXN viability
Cc1cc(C)cc(NC(=O)CCc2nc3sc4c(c3c(=O)[nH]2)CCCC4)c1	/	?	/	-85%	8.9µM*	?
CC(C)(C)c1ccc(/C=N/NC(=O)c2ccccn2)cc1	10µM*	9%	-24%	-33%	?	i
Cc1ccc(CCNC(=O)C2CCN(Cc3nc(-c4ccccc4C)oc3C)CC2)cc1	/	-21%	/	-22%	-4%	i
CCOc1ccc(/C=N/NC(=O)c2csc(C)c2C)c(OCC)c1	13µM*	4%	-9%	-6%	-3%	i
O=C(c1ccc(F)c(F)c1)N1CCOc2ccc(CN3CCN(CCO)CC3)cc2C1	/	/	/	/	/	i
CCOC(=O)c1nc(S(C)(=O)=O)ncc1N1CCOCC1	-1%	4%	-4%	-2%	25%	i
CN(Cc1ccccc1)C(=S)NC(=O)c1ccccc1	1µM*	-9%	2.8µM*	-24%	-6%	i
CCCC(=O)NCc1nc2cccnc2n1Cc1ccc(F)cc1	/	-22%	/	0%	/	/
COc1cccc(/C=C2/SC(=S)N(CCCC(=O)Nc3ccc(O)cc3)C2=O)c1	0.35µM*	?	0.35µM*	-72%	16µM*	?
Cc1cnc(SCCN2CCOCC2)nc1C1CCCN(C(=O)c2cccc3c(C)c(C)[nH]c23)C1 (stereo not given)	/	/	/	/	/	i
CCOC(=O)c1ccc(NC(=O)c2nc[nH]c2C(=O)N[C@@H](Cc2ccccc2)C(=O)OC(C)(C)C)cc1	2.8µM*	?	7.1µM*	-52%	?	?
CCOc1cc(NC(=S)NCc2ccco2)c(OCC)cc1NC(C)=O	-22%	2%	0%	7%	-1%	i
Cc1nc2ccccn2c1C(=O)N/N=C/c1cc(C)n(-c2ccc(Cl)cc2)c1C	20µM*	-11%	13µM*	-21%	-13%	i
CN(c1ccc(C(=O)Nc2nccs2)cc1)S(=O)(=O)c1ccccc1	2.8µM*	2%	-1%[0.365 µM]	-14%	14%	i
CCN(Cc1ccncc1)Cc1ccc2c(c1)CN(C(=O)c1cccc(-n3nc(C)cc3C)c1)CCO2	/	/	/	/	/	i
CC[N+](C)(C(=O)O)/C(=C\c1ccccc1)c1ccnc2ccccc12 (stereo not given)	/	31%	/	2%	/	/
CCOC(=O)Cn1c(=O)n(CC2CCCO2)c2nc(-c3cc(OC)ccc3OC)nc(C(N)=O)c21 (stereo not given)	/	-4%	/	-13%	-1%	i
Cc1cc(N2CCCC2)nc2ccc(NC(=S)NCCCOC(C)C)cc12	11µM*	0%	?	-13%	-15%	i
O=c1c(NCc2ccccc2Cl)nccn1-c1ccccc1	/	-1%	/	-5%	32%	i
COc1cc(N2CCC(N3CCN(C)CC3)CC2)ccc1Nc1ncc(Cl)c(Nc2ccccc2S(=O)(=O)C(C)C)n1	/	/	/	/	19µM*	/
COC(=O)C1=C(C)NC(COC(N)=O)=C(C(=O)OC(C)C)C1c1cccc(Cl)c1Cl (stereo not given)	/	/	/	/	-29%	?
Cc1ccc2c(c1)N(C(=O)c1ccc(F)cc1)C(C)(C)CC2(C)c1ccccc1 (stereo not given)	/	2%	/	3%	-33%	?
COc1ccc(NC(=O)NNC(=O)c2cc(C3CC3)nc3ccccc23)c(OC)c1	?	4%	-4%	-21%	6%	i
CCOc1cc(C(=O)CSc2nnc(CNc3ccc(Cl)cc3)o2)ccc1NC(=O)CC	?	?	-1%	10µM*	32µM*	20µM*
Cc1cccnc1NC(=O)CNC(=O)c1cccs1	/	-28%	/	-46%	-2%	i
SMILES	RORg inh	TGFb inhibitor	Gal4-VP16 FLuc	HepG2 tox	ATXN2 expr inh	ATXN viability
CCn1c(-c2nn(C)cc2Cl)n[nH]c1=S	11µM*	7%	?	-7%	3%	i
C=CCOC(=O)/C=C/C(=O)NC(N)=O	20µM*	5%	?	5%	/	?
CC(c1ccccc1)n1c(-c2ccccc2F)n[nH]c1=S (stereo not given)	7.1µM*	-1%	6.3µM*	-1%	7%	i
COc1cc(/C=N/NC(=O)c2cccc([N+](=O)[O-])c2)ccc1OCc1ccc(C)cc1	2.5µM*	-8%	-7%	-42%	14%	i
Fc1ccc(-c2cn3ccccc3n2)cc1	?	-4%	?	-32%	/	?
O=C(CC1SC(=O)N(c2ccccc2)C1=O)Nc1ccc(Br)cc1 (stereo not given)	-26%	-21%	7%	-1%	-19%	?
Cc1ccnc(NC(=S)NC(=O)/C=C/c2ccc(Cl)cc2)c1	14µM*	?	13µM*	5%	0%	?
O=S1(=O)N=C(Nc2nncs2)c2ccccc21	?	16%	10µM*	-6%	11%	i
NNc1nc2sc3c(c2c(=O)[nH]1)CCc1ccccc1-3	16µM*	?	18µM*	-1%	-6%	i
Cc1oc2ccc(O)c(CN3CCN(C)CC3)c2c1C(=O)Nc1ccccc1	/	-10%	/	-16%	-9%	i
CN(C)CCn1cnc2c(c1=N)C(c1ccccc1)c1ccc3ccccc3c1O2 (stereo not given)	-25%	18µM*	-4%	-86%	?	/
Cc1ccn2c(c1)nc(=S)n2C(=O)c1ccccc1	4µM*	3%	2.5µM*	-12%	1%	i
COc1ccc2c(Sc3ccc(Cl)cc3)c(C(=O)N3CCC(C)CC3)[nH]c2c1	/	11µM*	/	-95%	?	?
CCCCNC(=O)C1CCN(C(=O)N2CC(C)Oc3ccc(Cl)cc32)CC1 (stereo not given)	/	-29%	/	-21%	/	/
O=C(Nc1nncs1)c1cc2c(s1)CCC2	?	-5%	-17%	0%	-5%	i
COc1cc2c(=O)c(C(=O)c3ccc(F)cc3)cn(Cc3cccc(F)c3)c2cc1OC	/	-19%	/	0%	-14%	?
COc1ccc(C(=O)NCCSc2ccccn2)cc1	13µM*	-6%	?	3%	-32%	i
CC(=O)c1ccc(NC(=S)Nc2ccc3[nH]c(=O)[nH]c3c2)cc1	0%	31%	5%	26%	/	i
C=CCNC(=O)NC(=S)c1ccccc1	13µM*	-25%	?	-21%	41%	i
Fc1ccc(NC(=S)NCc2cccs2)cc1	11µM*	-4%	28µM*	-11%	-6%	i

Compound activity from PubChem BioAssay.
